Records with an inconclusive call do not appear. A call without a number means that no potency is given here. Activity calls are given as the source filed them. Unless noted, calls follow the shape of the dose curve; as a rule, active = well fitted curve in the direction sought with a large enough effect in the repeat runs; inconclusive = weak or mixed curves; inactive = no such curve, though single readings can be large; an effect the other way counts as inactive or inconclusive.
Experiments:
[1] = biological target: Calcium and integrin-binding protein 1 (Homo sapiens) (UniProt Q99828); experiment: Primary qHTS for Identification of Calcium Integrin Binding Protein 1 (CIB1) Competitor (AID 1508620; active = well fitted curve in the direction sought with a large enough effect; an effect the other way counts as inactive or inconclusive;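 also: GST tagged CIB1 binding a fluorescein labelled alphaIIb integrin peptide tracer; top concentration of the series differs between compounds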)
Chain of Calcium and integrin-binding protein 1 (Homo sapiens) (Q99828 whole entry, looked up): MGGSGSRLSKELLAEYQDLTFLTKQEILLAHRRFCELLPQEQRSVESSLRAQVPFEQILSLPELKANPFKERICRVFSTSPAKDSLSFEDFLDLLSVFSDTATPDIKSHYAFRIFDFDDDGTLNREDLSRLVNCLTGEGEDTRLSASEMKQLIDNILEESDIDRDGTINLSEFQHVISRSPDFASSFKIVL
Procedure, shortened: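 Fluorescence polarization competition: CIB1-GST (1 uM final) preincubated with compound 15 min at room temperature, then FITC-labeled alphaIIb peptide (100 nM final) added for another 15 min. Polarization read at Ex 480/Em 540.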

[2] = biological target: Cytochrome P450 2D6 (Homo sapiens) (UniProt P10635); experiment: Cytochrome P450 family 2 subfamily D member 6 (CYP2D6) small molecule antagonists: luciferase biochemical (cell-free) qHTS assay (AID 1645840); also: nearly all actives have a fitted effect of over 55% in size; also: potency is read from the fitted curve at half-maximal effect
Chain of Cytochrome P450 2D6 (Homo sapiens) (P10635 whole entry, looked up): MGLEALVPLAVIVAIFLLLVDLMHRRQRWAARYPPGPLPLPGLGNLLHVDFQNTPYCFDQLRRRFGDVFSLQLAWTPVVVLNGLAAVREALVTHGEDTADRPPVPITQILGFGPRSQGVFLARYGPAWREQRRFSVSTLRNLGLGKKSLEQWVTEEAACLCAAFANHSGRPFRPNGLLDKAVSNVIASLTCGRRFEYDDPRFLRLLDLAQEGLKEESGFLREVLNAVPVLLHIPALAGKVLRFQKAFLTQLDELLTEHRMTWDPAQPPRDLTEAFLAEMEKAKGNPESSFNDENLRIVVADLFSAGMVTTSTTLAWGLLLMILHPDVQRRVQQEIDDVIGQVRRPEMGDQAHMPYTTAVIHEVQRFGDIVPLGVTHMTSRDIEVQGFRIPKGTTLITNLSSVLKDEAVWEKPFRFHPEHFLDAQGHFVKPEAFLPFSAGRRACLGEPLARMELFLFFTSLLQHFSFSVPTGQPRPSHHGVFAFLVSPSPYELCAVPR
Procedure, shortened: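 P450-Glo CYP2D6 system: proluciferin substrate converted by enzyme to luciferin, read by luminescence proportional to activity. Enzyme-substrate mix with compound 10 min at room temperature, then NADPH regeneration 1 h before detection reagent.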

[3] = biological target: Cytochrome P450 2C9 (Homo sapiens) (UniProt P11712); experiment: Cytochrome P450 family 2 subfamily C member 9 (CYP2C9) small molecule antagonists: luciferase biochemical (cell-free) qHTS assay (AID 1645842); also: nearly all actives have a fitted effect of over 55% in size; also: potency is read from the fitted curve at half-maximal effect
Chain of Cytochrome P450 2C9 (Homo sapiens) (P11712 whole entry, looked up): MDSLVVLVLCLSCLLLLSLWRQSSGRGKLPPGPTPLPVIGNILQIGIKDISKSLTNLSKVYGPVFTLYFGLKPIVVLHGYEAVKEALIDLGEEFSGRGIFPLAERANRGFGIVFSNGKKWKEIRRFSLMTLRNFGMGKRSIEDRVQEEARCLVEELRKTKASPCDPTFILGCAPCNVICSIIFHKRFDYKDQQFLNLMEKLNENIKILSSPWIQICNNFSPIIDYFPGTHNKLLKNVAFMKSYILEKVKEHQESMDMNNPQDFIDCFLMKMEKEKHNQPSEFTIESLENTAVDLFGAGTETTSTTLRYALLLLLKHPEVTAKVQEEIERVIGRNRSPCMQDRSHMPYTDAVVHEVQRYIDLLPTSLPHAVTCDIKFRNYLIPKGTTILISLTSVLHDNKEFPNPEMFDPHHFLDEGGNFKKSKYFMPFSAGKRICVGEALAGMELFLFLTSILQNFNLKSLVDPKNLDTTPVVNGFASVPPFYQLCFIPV
Procedure, shortened: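 P450-Glo CYP2C9 system: proluciferin substrate with enzyme in mix containing 0.4% BSA, 10 min at room temperature, then NADPH regeneration solution added and incubated 1 h at 37C. Detection reagent stopped reaction; luminescence read after 20 min as RLU.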

[4] = Primary qHTS for inhibitors of nuclear receptor binding SET domain protein 2 (NSD2) in an isogenic RCH-ACV NSD2 p.E1099K mutant (9B) (AID 1645876; active = well fitted curve in the direction sought with a large enough effect; an effect the other way counts as inactive or inconclusive; also: nearly all actives have a fitted effect of over 70% in size; also: potency is read from the fitted curve at half-maximal effect)

SMILES: CCOc1cc(CC(=O)NC(CC(C)C)c2ccccc2N2CCCCC2)ccc1C(=O)O (stereo not given)
- Potency [1]: inactive
- Potency [2]: inactive
- Potency [3]: inactive
- Potency [4]: inactive

SMILES: COC(=O)CCSCc1ccc(-c2onc(C)c2NC(=O)OC(C)c2ccccc2Cl)cc1 (stereo not given)
- Potency [1]: inactive
- Potency [2]: 2.68 µM (active)
- Potency [3]: 1.51 µM (active)
- Potency [4]: inactive

SMILES: COc1cc(Br)c(S(=O)(=O)Nc2ccc(C(F)(F)F)c(O[C@@H]3CCN(C)C3)c2)cc1OC
- Potency [1]: inactive
- Potency [2]: 23.9 µM (active)
- Potency [3]: 23.9 µM (active)
- Potency [4]: inactive

SMILES: CCOC(=O)c1cc(C#N)c(N2CCC(C(=O)NS(=O)(=O)Cc3ccccc3)CC2)nc1C
- Potency [1]: inactive
- Potency [2]: inactive
- Potency [3]: 2.68 µM (active)
- Potency [4]: inactive

SMILES: Cn1cc(-c2ccc3nnc(Sc4ccc5nn(C)cc5c4)n3n2)cn1
- Potency [1]: inactive
- Potency [2]: inactive
- Potency [3]: 4.77 µM (active)
- Potency [4]: inactive

SMILES: COc1cc(C(=O)NC2CCN(C)CC2)c(F)cc1Nc1ncc2c(n1)N(C1CCCC1)CC(F)(F)C(=O)N2C
- Potency [1]: inactive
- Potency [2]: inactive
- Potency [3]: 5.35 µM (active)
- Potency [4]: 0.059 µM (active)

SMILES: O=C(Nc1ccccc1)N1CCN(Cc2ccc3ccccc3n2)CC1
- Potency [1]: inactive
- Potency [2]: inactive
- Potency [3]: 10.7 µM (active)
- Potency [4]: inactive

SMILES: CC1CCN(C(=O)CC#N)CC1N(C)c1ncnc2[nH]ccc12 (stereo not given)
- Potency [1]: inactive
- Potency [2]: inactive
- Potency [3]: 23.9 µM (active)
- Potency [4]: inactive

SMILES: O=C(Nc1nc2ccccc2n1CCc1ccccc1)c1ccccc1
- Potency [1]: inactive
- Potency [2]: inactive
- Potency [3]: 8.49 µM (active)
- Potency [4]: 6.49 µM (active)

SMILES: N#Cc1ccc2[nH]cc(CCCCN3CCN(c4ccc5oc(C(N)=O)cc5c4)CC3)c2c1
- Potency [1]: inactive
- Potency [2]: 4.77 µM (active)
- Potency [3]: 13.5 µM (active)
- Potency [4]: 14.5 µM (active)

Source: PubChem BioAssay (NCATS)
